Source: PubChem (National Center for Advancing Translational Sciences (NCATS))
Sampled rows, rich in hits. Any-hit rate of the full collection: about 6.9%.
S-ASM inh = inhibitors of human secretory acid sphingomyelinase; P17405; placental ASM, HMU-PC fluorogenic substrate, 60 min; Potency, µM (top dose mostly 57.5 µM), for the others: top-dose activity change, negative = inhibition, usual class: inhibitors; hit rate 0.006% among 340,000; note: potency is the fitted concentration of half-maximal effect
Target sequence (P17405 47-631 limits assumed): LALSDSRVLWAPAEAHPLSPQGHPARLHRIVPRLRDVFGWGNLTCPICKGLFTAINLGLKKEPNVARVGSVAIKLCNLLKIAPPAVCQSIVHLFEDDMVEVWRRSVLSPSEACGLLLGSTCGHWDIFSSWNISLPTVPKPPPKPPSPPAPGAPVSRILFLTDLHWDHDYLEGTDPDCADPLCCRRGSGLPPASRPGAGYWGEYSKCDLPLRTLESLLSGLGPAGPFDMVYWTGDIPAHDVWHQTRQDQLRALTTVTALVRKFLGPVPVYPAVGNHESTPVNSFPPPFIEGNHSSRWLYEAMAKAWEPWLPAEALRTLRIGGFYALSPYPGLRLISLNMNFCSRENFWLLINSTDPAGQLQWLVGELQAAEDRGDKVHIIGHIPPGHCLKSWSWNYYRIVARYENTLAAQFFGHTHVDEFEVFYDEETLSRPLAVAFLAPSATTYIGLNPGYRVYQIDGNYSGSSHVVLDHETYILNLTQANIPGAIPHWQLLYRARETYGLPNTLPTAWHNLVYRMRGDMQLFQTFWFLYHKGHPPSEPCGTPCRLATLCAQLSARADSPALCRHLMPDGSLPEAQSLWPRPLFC
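Human placenta-derived ASM enzyme was preincubated with compound for 10 minutes at room temperature, then given fluorogenic substrate HMU-PC0 (9 uM final) for 60 minutes at 37 °C; a pH 10 stop preceded fluorescence reading at Ex 386/Em 447 nm.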
MCF10A rerep = induces DNA re-replication in MCF 10a normal breast cells; MCF 10A DNA re-replication, Hoechst nuclear intensity, 48 h; Potency, µM (series often up to 46.1 µM), without a hit: top-dose activity, positive = re-replication, most hits filed as activators; hit rate 2.9% among 350,000; AID 624296; note: potency is the fitted concentration of half-maximal effect; % of control where 0% means no effect; nearly all actives have a fitted effect of over 50% in size
KB-3-1 cytotox = KB-3-1 parental cell cytotoxicity | KB-3-1 viability, CellTiter-Glo ATP luminescence, 72 h | Potency, µM (highest dose often 46.1 µM), hits mostly cytotoxic | hit rate 1.4% among 400,000; note: potency is the fitted concentration of half-maximal effect; % is set by controls: 0 for no effect and ±100 for the full control effect; nearly all actives have a fitted effect of over 60% in size
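Cytotoxicity measured as CellTiter-Glo luminescence after 72 h at 37 C. Compound titrations were pinned onto drug-naive KB-3-1 parental adenocarcinoma cells grown in DMEM with 10% FBS, and normalized data fitted to concentration-response curves.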
SW480 rerep = inducers of DNA re-replication in SW480 colon cancer cells | hit rate 1.8% among 340,000 | SW480 DNA re-replication, Hoechst DNA content imaging, 48 h | AID 624297 | Potency, µM (series often up to 46.1 µM), for inactives: at the highest dose re-replication activation, most hits filed as activators; note: potency is the fitted concentration of half-maximal effect; % of control where 0% means no effect; nearly all actives have a fitted effect of over 55% in size
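Compounds, transferred as 23 nL by pin tool, were incubated with cells for 48 hr; DNA content per nucleus was then quantified by Hoechst staining and fluorescence plate imaging.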
Giardia kill = kills Giardia lamblia. hit rate 0.15% among 340,000. activity change, % at 7.66 µM, hits read low. Giardia lamblia trophozoite viability. AID 540267; in the data active = activity change below about -80%; inconclusive = between about -30% and that limit;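 note: parasites exposed to compound for two days anaerobically before the ATP read; % is set by controls: 0 for no effect and ±100 for the full control effect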
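Trophozoite viability was measured as ATP-dependent luminescence, read 15-30 min after reagent addition. Before that, parasites at 100 cells/well were exposed to compounds for 48 h, anaerobically, at 37 deg C.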
KB-V1 MDR tox = kills drug-selected multidrug resistant KB-V1 cells. KB-V1 MDR cells viability, CellTiter-Glo, 72 h. Potency, µM (highest dose often 46.1 µM), usual class: cytotoxic. hit rate 3.4% among 400,000. AID 1347076; note: potency is the fitted concentration of half-maximal effect; % is set by controls: 0 for no effect and ±100 for the full control effect; nearly all actives have a fitted effect of over 60% in size
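KB-V1 cells (P-gp-expressing MDR subline of KB-3-1) in phenol-red-free DMEM with 10% FBS were exposed to library compounds over a concentration series for 72 h at 37 degrees C. Viability read by CellTiter-Glo luminescence; concentration-effect curves fitted after normalization.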
Active calls of the source: *; i = inactive; ? = inconclusive; nt = no result given; [ ] = remark or other dose. Unless noted, calls come from the whole dose curve; as a rule, active = well fitted curve in the direction sought with a large enough effect; inconclusive = small, poorly fitted or top-dose-only effect, or another doubt; inactive = no such curve, though single readings can be large; an effect the other way counts as inactive or inconclusive.

SMILES	S-ASM inh	MCF10A rerep	KB-3-1 cytotox	SW480 rerep	Giardia kill	KB-V1 MDR tox
COc1cc2ccc(C(C)=NOC(C)=O)cc2cc1OC	nt	nt	5.2µM*	nt	nt	2.1µM*
Cn1nc(C(F)(F)F)c(C(=O)Nc2ccc(F)cc2F)c1Cl	-2%	6%	i	-9%	-5	i
COc1ccc(NC(=O)C23CC4CC(C2)CC(c2ccccc2)(C4)C3)c(OC)c1	-5%	?	i	?	32	15µM*
CNc1nc2cc([N+](=O)[O-])c([N+](=O)[O-])cc2nc1NC	-9%	25%	8.2µM*	-3%	-24	i
COc1ccc(C(=O)N2CCC(c3ccncc3)CC2)cc1OC	nt	nt	i	nt	nt	i
CCOC(=O)c1cnc(Nc2nc3ccccc3o2)nc1CSc1ncccn1	1%	10%	i	-3%	4	i
Cc1ccc(S(=O)(=O)N2CCC(C(=O)Nc3ccccc3N3CCCCC3)CC2)cc1	-3%	-1%	i	17%	3	i
CCOc1ccc(CCNC(=O)CCCn2c(=O)c3cccn3c3cccnc32)cc1OCC	-2%	?	?	24%	9	?
CCCC(NC(=O)C(C)N1CCN(S(=O)(=O)c2ccccc2)CC1)c1ccccc1 (configuration not stated)	-2%	0%	i	-2%	7	7.3µM*
CCc1nnc(NC(=O)COc2ccc3ccccc3c2)s1	-4%	0%	i	8%	0	i
CCc1ccccc1NC(=O)NC1CC2CCC(C1)N2Cc1cccs1 (configuration not stated)	6%	?	i	-2%	-10	i
C#C[C@]1(O)CC[C@H]2[C@H]3[C@H](CC[C@@]21C)C1=C(CC(=O)CC1)C[C@@H]3C	nt	1%	nt	-6%	nt	nt
O=[N+]([O-])c1ccc(N/N=C/c2cccc(O)c2)cc1	-4%	18µM*	i	?	9	i
COc1cccc(-c2cc(C(=O)N3CCN(c4ncccn4)CC3)c3ccccc3n2)c1	-6%	15µM*	i	-31%	-23	?
C[C@H](CO)N1C[C@H](C)[C@H](CN(C)C(=O)Nc2ccc(F)cc2)OCc2ccccc2-c2c(n(C)c3ccccc23)C1=O	nt	nt	i	nt	nt	i
CCN(CC)C(=O)CNC(=S)N(CCCN1CCOCC1)Cc1cccs1	-2%	17%	i	-154%	-3	7.3µM*
COc1ccc(CC(=O)NCc2ccccc2)cc1	-8%	7.3µM*	?	?	30	i
CCCCCn1nc(C(=O)N2CCc3ccccc32)c2ccccc2c1=O	-4%	1%	?	-5%	-4	i
CC(C)CN(CC(C)C)C(=S)Nc1ccc(Cl)cc1	3%	18µM*	i	10%	-3	i
COc1cccc(/C=N/Nc2ccccc2C(=O)O)c1O	5%	5%	i	-2%	5	i
CCOC(=O)C(C)N1N=C(/C=C/c2ccc(C)cc2)CCC1=O (configuration not stated)	-5%	16%	?	14%	14	16µM*
Cc1ccc(SCCSc2nc(N)cc(=O)[nH]2)cc1	0%	17%	i	-3%	16	8.2µM*
Cn1c(=O)c2c(nc(-c3ccccc3)n2C)n(Cc2ccccc2)c1=O	-1%	5%	i	-3%	26	15µM*
CCOC(=O)c1cc(-c2ccc3c(c2)OCCO3)nc2c1c(C)nn2CCC#N	276%	12µM*	i	?	42	i
CSc1nnc2c3ccccc3n(Cc3ccccc3)c2n1	3%	-1%	i	-11%	-3	i
SMILES	S-ASM inh	MCF10A rerep	KB-3-1 cytotox	SW480 rerep	Giardia kill	KB-V1 MDR tox
COC(=O)c1ccc(NS(=O)(=O)c2ccc3[nH]c4c(c3c2)CCCCC4)cc1	nt	nt	?	nt	nt	23µM*
Cc1ccc(S(=O)(=O)N2CC=C(c3c(C)n(CC(=O)N4CCCC4)c4ccccc34)CC2)cc1C	nt	nt	i	nt	-6	i
CC1(C)Cc2nc3sc4c(=O)n(CC(=O)NCc5ccco5)cnc4c3cc2CO1	-3%	9.2µM*	?	16µM*	4	i
O=C(c1ccc(N2C(=O)c3ccccc3C2=O)cc1)N1CCCCC1	4%	2%	i	-2%	8	i
COc1ccc(C(=O)/C=C/C(=O)N(Cc2ccc(F)cc2)C(C(=O)NC2CCCCC2)c2ccncc2)c(O)c1 (configuration not stated)	-7%	9%	?	?	1	0.73µM*
CCCSCCCNC(=O)c1cc2n(n1)CCCN(Cc1ccc(C)cc1)C2=O	nt	nt	?	nt	nt	i
CC(C)Cc1ccc(C(C)C(=O)Nc2ccccc2O)cc1 (configuration not stated)	-3%	12%	21µM*	-71%	-16	?
CCOC(=O)C1=C(CS(=O)(=O)c2ccc(C)c(C)c2)NC(=O)NC1c1ccccc1OCC (configuration not stated)	nt	nt	i	nt	nt	i
CCOc1ccccc1N1CC(O)=C(c2nc3ccccc3s2)C1=N	-7%	3%	9.2µM*	-1%	-14	?
Cn1c(CN2CCOCC2)nnc1SCC(=O)Nc1ccc2c(c1)OCCO2	2%	0%	i	-2%	13	i
COc1ccc(-c2ccc(C3C4C=CCC(C)C4C(=O)N3Cc3ccccc3)c(F)c2)cc1OC (configuration not stated)	nt	nt	nt	nt	-20	nt
N#CCCN(CCC#N)S(=O)(=O)c1ccc(C(=O)Nc2nc(-c3ccccc3)c(C(=O)c3ccccc3)s2)cc1	-5%	?	i	-14%	7	i
CCOC(=O)c1c(C)oc2nc(C)nc(NCc3ccccc3OC)c12	nt	nt	i	nt	nt	i
COc1c(-c2ccc(O)cc2)oc2cc(O)cc(O)c2c1=O	-3%	6%	i	9%	?	i
O=C(CSc1nc(=O)n(Cc2ccncc2)c2c1CCC2)Nc1ccc(F)cc1F	nt	nt	i	nt	nt	i
CCn1c2ccccc2c2nc3cc(C(=O)O)ccc3nc21	12%	?	i	-20%	2	?
COc1ccc(-c2cn[nH]c2-c2ccc(OCc3ccc([N+](=O)[O-])cc3)cc2O)cc1OC	-2%	-1%	?	4%	-15	4.1µM*
O=C(CSc1nc2ccccc2c(=O)[nH]1)Nc1ccc(N2CCOCC2)c(Cl)c1	1%	14%	i	-11%	-25	?
CCOC(=O)c1ccc(S(=O)(=O)N2CCN(c3nc(-c4ccccc4)nc4ccccc34)CC2)cc1	nt	nt	?	nt	14	?
CC(O)(c1ccccc1)[N+]1(CC(=O)c2ccccc2)C=CC=C1 (configuration not stated)	nt	nt	i	nt	nt	i
COc1ccc(COc2cc(-c3cccc(OC)c3)nc3ccc(NC(=O)c4ccc(N(C)C)cc4)cc23)cc1	86%	5.8µM*	4.6µM*	9.2µM*	-3	i
COC(=O)[C@H](C)NC(=O)Nc1ccc(S(N)(=O)=O)cc1	0%	?	i	?	13	i
CCOC(=O)c1ccc(NC(=O)c2cnn(-c3ccc(C)cc3C)c2C2CCN(C(=O)OC(C)(C)C)CC2)cc1	nt	nt	i	nt	nt	i
